Screening results deposited in PubChem BioAssay by several laboratories.
ABHD5-PLIN5 inh: ABHD5-PLIN5 protein interaction inhibition; Q00G26+Q8WTS1; Split G. princeps luciferase complementation, luminescence, 4 h; inhibition, % at 4 µM; hit rate 0.78% among 360,000;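 active means inhibition above the mean inhibition across every tested compound plus 3 SD, cut at about 22% in these data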;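 further: 0% = DMSO only wells and the 100% control is not disclosed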
TLR9-MyD88 block: blocks human TLR9 binding to MyD88; hit rate 0.21% among 340,000; inhibition, % at 4.98 µM; Q9NR96+Q99836; CHO BLA complementation TLR9-MyD88, CCF4 FRET ratio;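 active means inhibition above the mean over all tested compounds plus 3 SD, cut at about 21% in these data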;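 further: 0% = DMSO only wells and 100% = clavulanate BLA inhibitor control wells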
Target sequence (Q99836 whole entry, looked up): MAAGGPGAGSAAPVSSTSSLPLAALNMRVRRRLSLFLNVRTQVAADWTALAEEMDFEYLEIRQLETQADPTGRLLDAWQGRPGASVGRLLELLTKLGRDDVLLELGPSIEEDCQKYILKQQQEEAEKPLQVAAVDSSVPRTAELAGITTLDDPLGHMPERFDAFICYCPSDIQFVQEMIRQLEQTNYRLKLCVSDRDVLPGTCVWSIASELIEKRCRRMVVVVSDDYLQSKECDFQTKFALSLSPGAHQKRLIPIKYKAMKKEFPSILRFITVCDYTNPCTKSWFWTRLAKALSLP
Target sequence (Q9NR96 whole entry, looked up): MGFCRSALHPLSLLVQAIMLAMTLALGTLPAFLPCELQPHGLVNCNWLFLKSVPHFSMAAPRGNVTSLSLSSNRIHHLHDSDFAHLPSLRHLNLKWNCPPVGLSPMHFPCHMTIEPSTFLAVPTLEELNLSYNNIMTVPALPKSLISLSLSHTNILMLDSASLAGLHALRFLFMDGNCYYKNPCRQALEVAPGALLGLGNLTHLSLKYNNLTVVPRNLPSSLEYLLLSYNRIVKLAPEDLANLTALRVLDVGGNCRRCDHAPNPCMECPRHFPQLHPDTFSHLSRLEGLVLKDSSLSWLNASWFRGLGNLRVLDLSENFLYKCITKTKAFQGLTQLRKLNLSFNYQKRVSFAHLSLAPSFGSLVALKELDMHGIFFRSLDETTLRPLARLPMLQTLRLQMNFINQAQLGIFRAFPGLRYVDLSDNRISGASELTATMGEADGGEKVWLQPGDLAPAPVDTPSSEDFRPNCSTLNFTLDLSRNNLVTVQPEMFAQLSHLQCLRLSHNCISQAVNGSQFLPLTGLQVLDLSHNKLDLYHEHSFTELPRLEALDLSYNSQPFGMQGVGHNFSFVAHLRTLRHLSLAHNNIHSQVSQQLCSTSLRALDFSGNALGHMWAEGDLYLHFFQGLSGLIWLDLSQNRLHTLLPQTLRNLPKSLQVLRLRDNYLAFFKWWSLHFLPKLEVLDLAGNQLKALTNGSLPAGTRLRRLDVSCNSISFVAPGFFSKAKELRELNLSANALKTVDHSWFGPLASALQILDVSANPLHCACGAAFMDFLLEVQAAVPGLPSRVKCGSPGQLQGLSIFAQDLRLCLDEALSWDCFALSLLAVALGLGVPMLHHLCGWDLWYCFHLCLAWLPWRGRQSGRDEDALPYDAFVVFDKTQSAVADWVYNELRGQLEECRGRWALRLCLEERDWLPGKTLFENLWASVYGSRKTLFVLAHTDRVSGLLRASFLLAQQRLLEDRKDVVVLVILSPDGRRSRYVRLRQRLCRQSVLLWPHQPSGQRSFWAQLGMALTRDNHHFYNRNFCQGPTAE
TLR4 MyD88 comp: inhibitors of human TLR4-MyD88 binding; O00206+Q99836; HeLa CL3-4 TLR4/MyD88 BLA complementation, FRET ratio; inhibition, % at 8.4 µM; hit rate 0.18% among 200,000; AID 861; in the data active means inhibition above about 25%;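 further: 0% = vehicle and 100% = reference inhibitor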
NOD2 RIPK2 PPI: blocks binding of human NOD2 to RIPK2. O43353. CHO BLA complementation NOD2-RIPK2, CCF4 ratio. inhibition, % at 4.98 µM. hit rate 0.38% among 360,000; in the data active means inhibition above about 21%;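 further: 0% = vehicle only and 100% = reference blocker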
Granule exo inh: blocks lytic granule exocytosis | inhibition, % at 10 µM | TALL-104 LAMP-1 surface exposure, flow cytometry; cells stimulated with thapsigargin and PMA | hit rate 0.66% among 360,000 | AID 651702;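 active means inhibition above about 55%, limit read from the data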
PRMT1 inh: PRMT1 (human) inhibition, primary screen; recombinant PRMT1, activity-based probe fluorescence polarization; hit rate 1.3% among 370,000; inhibition, % at 2.79 µM;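 active means inhibition above about 21% made by adding two undisclosed values, limit read from the data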
Numbers without * were called inactive; x = no result given. An excerpt weighted towards active compounds, which were near 2.6% of everything screened.

SMILES	ABHD5-PLIN5 inh	TLR9-MyD88 block	TLR4 MyD88 comp	NOD2 RIPK2 PPI	Granule exo inh	PRMT1 inh
O=C(O)CSc1c2ccccc2cc2ccccc12	-13.8	3.0	x	-2.3	-1.0	31.4*
O=C(N[C@H](C(=O)N1CCC[C@H]1C(=O)NC1CCCC1)C1CCCCC1)c1cccs1	x	x	x	x	x	-9.0
CCOC(=O)Cn1c(=NC(=O)c2cc(-c3cccs3)nc3ccccc23)sc2cc(S(N)(=O)=O)ccc21	8.8	-19.9	1.3	-2.4	21.0	-1.5
COc1ccc(Cl)cc1NC(=O)c1cc(-c2ccccc2O)n[nH]1	6.9	-7.7	-2.1	1.8	21.9	-0.8
NC(=O)c1ccc(NC(=O)CSC(=O)c2ccccc2)cc1	-10.8	-10.7	x	6.0	2.3	35.9*
CC(C)(C)NC(=O)c1nc2ccccc2s1	-0.3	-0.6	-0.3	-1.7	0.6	-3.4
CCCCc1c(-c2ccccc2OC)ncn1CCc1ccccc1OC	12.4	x	x	-5.5	36.7	0.4
Cc1ccc(P(=O)(CSC(=N)N)c2ccc(C)cc2)cc1	5.6	-7.4	-8.9	4.2	0.1	69.7*
O=C(OCn1ncc(Br)c(Br)c1=O)c1ccc(F)cc1	14.3	34.5*	16.5	74.3*	63.8*	x
O=C(/C=C/c1ccccc1F)c1ccoc1	30.8*	4.8	-10.4	-10.8	1.3	0.7
Cc1ccc(CN2CCCCC(NC(=O)c3ccc(F)c(F)c3)C2=O)cc1 (configuration not stated)	x	x	x	x	x	3.3
O=C(CN1CCOCC1)Nc1ccc2c(c1)CCC2	-4.2	3.0	x	8.6	-0.9	-0.1
Cc1cc(O)cc(=O)n1-c1cccc(Br)c1	x	x	x	x	x	-4.2
O=C(CCCn1cnc([N+](=O)[O-])n1)Nc1ccc(Cl)c(Cl)c1	27.8*	7.9	1.1	-3.1	-3.0	4.0
c1ccc(-c2nc(-n3nc4ccccc4n3)nc3ccccc23)cc1	-0.7	-5.8	-3.7	-4.9	65.3*	1.7
Nn1cc(-c2ccccc2)nc1SCC(=O)Nc1ccc(S(N)(=O)=O)cc1	2.0	-5.5	x	-7.6	-2.1	23.1*
COc1cccc(/C=N/NC(=O)c2[nH]nc3c2CCc2ccccc2-3)c1	4.7	x	x	-3.2	81.2*	-3.1
Oc1ccc2ccccc2c1/C=N/c1nccs1	-3.5	-21.1	-18.5	-4.0	8.9	0.8
N#Cc1c(C#N)c(SSc2c(C#N)c(C#N)c(N)n2-c2ccccc2)n(-c2ccccc2)c1N	-5.6	0.3	x	-26.7	96.2*	-1.0
Cc1ccccc1OCCOC(=O)c1c(-c2ccccc2)noc1C	-1.0	9.9	x	-5.9	94.5*	7.8
COc1cc(NC(=O)c2ccc3c(=O)n(Cc4ccco4)c(=S)[nH]c3c2)cc(OC)c1OC	22.5*	-2.9	-3.6	6.0	-1.9	1.9
CC(C)c1[nH]nc2c1C(c1ccc(Br)cc1)NC2=O (configuration not stated)	x	x	x	x	x	-0.2
O=C(CN(CCc1ccccc1)S(=O)(=O)c1ccc(Cl)s1)N1CCOCC1	x	x	x	x	x	0.5
C#CCOCCOCCOCCNc1nc(N2CCN(C(=O)CCCCCCCCCCNC(=O)Cn3cc(CCCCCN)nn3)CC2)nc(N2CCN(C(=O)CCCCCCCCCCNC(=O)[C@H]([C@@H](C)CC)n3cc(CCCCN=C(N)N)nn3)CC2)n1	58.2*	39.5*	x	35.1*	-11.4	x
C/C(=N\Nc1ncc(Cl)cc1Cl)c1ccccn1	-1.2	6.5	20.8	2.6	98.4*	x
SMILES	ABHD5-PLIN5 inh	TLR9-MyD88 block	TLR4 MyD88 comp	NOD2 RIPK2 PPI	Granule exo inh	PRMT1 inh
COc1ccc2c(c1)-c1c(sn(-c3ccc(OC)c(OC)c3)c1=S)C(C)(C)N2	-8.0	-2.8	-6.2	3.6	66.2*	-3.9
O=C(OCC(=O)N1CCN(c2ccccc2)CC1)c1ccc2ncsc2c1	-2.5	0.2	5.6	4.1	-2.0	23.2*
COC(=O)C1=C(C)N(Cc2ccccc2C(F)(F)F)C(=NCc2ccc(OC)cc2)NC1c1cccc(Cl)c1 (configuration not stated)	x	x	x	x	x	3.1
N#Cc1c(SCC(=O)Nc2nncs2)sc2c(O)cc(=O)[nH]c12	-4.7	-2.1	x	-7.9	5.3	46.0*
COc1ccc(C2C(C(=O)Nc3c(C)cccc3C)CCC(=O)N2c2ccc(OC)cc2)cc1 (configuration not stated)	x	x	x	x	x	4.8
CN1CC[C@@H]2CN(S(=O)(=O)c3ccccc3)[C@H](c3ccccc3Br)C[C@@H]21	x	x	x	x	x	-4.5
NC(=O)c1nsc(C(=O)N(c2ccccc2F)C(C(=O)NCc2ccccc2)c2ccc(O)cc2)c1N (configuration not stated)	15.4	0.2	x	-6.4	39.4	-0.7
O=C1Nc2c(Cl)cc(Cl)cc2C12Nc1ccccc1S2 (configuration not stated)	x	x	x	x	x	22.7*
Nc1ncnc2c1ncn2[C@@H]1O[C@H](C(=O)N[C@@H](CCc2ccccc2)C(=O)O)[C@@H](O)[C@H]1O	x	x	x	x	x	-7.3
CCCN1C(=O)/C(=C/c2ccc(C)o2)SC1=Nc1ccc(OCC)cc1	8.4	-8.5	-4.7	-7.3	70.4*	3.5
CCCCCCCCCCOC(=O)Cn1c(COc2cccc(C)c2)[n+](C)c2ccccc21	16.9	1.8	x	-5.3	74.4*	-2.1
O=C(Sc1n[nH]c(=O)[nH]c1=O)c1ccccc1	-26.2	-6.9	x	4.3	4.7	87.6*
O=C(N/N=C/c1ccc(-c2ccc([N+](=O)[O-])cc2)o1)[C@H]1C[C@@H]1c1ccccc1	0.1	10.9	x	2.8	62.5*	1.3
CC(C)Oc1ccc(C(=O)Nc2cccc3cccnc23)cc1	3.2	-2.0	3.6	-7.5	1.3	-1.7
CC1=C(C(=O)OCC(C)C)C(c2cccc(F)c2)N2C(=O)C(C)SC2=N1 (configuration not stated)	-3.6	-11.3	-5.5	0.3	59.2*	2.8
COC(=O)C[C@H]1C[C@H]2c3cc(NC(=O)Nc4ccc(F)cc4)ccc3O[C@H]2[C@@H](CO)O1	5.9	-2.8	x	2.9	-9.0	1.6
CCOC(=O)N1CCN(C(=S)NC(=O)/C=C/c2ccc(C)cc2)CC1	-4.4	-3.3	x	-5.3	-11.8	-3.6
O=C1C=CC(=C(c2ccc(O)cc2)c2ccc(O)cc2)C=C1	78.1*	-15.4	x	1.3	3.0	6.8
Cc1ccc2c(c1)-c1c(cnn1CC(=O)NC(C)CCc1ccco1)CO2 (configuration not stated)	14.8	-6.8	3.1	1.2	-14.4	23.3*
O=C(N[C@H](C(=O)N1CCC[C@H]1C(=O)NCCc1ccccc1Cl)c1ccccc1)c1ccc(Cl)cc1Cl	x	x	x	x	x	-1.0
Cc1cccc(C(=O)N/C(=C\c2ccco2)C(=O)N2CCCC2)c1	-4.4	5.7	x	-6.6	5.8	23.3*
Cc1cccc(C)c1NC(=O)C(c1ccccc1)n1c(=O)c(-c2ccccc2)nc2ccccc21 (configuration not stated)	-0.1	x	x	-12.7	-0.4	-0.8
Cc1c(C)c(C)c(CO/N=C/c2cccs2)c(C)c1C	2.5	-3.2	x	6.7	88.0*	-3.9
Nc1cccc2nsnc12	-15.0	10.6	x	-8.4	32.8	7.4
Oc1cc2c(cc1O)[C@@H](c1ccccc1)CNCC2	-7.6	1.2	-0.1	-3.2	0.3	22.9*
